Reference: the supplement of paper PMC10849652
Targets with a hit are over-represented here; the source holds about 7,900 in all. About 0.6% of all pairs of compound and target were hits. Values without a mark were called inactive.

Legend:
Assay in all cases: log2 fold change, soluble protein after heating vs DMSO (PISA); higher = thermal stabilisation; K562 cells, 10 uM, 30 min; active = over 0.2 and 3.5 SD of the protein, either way, in both replicates (recomputed)
[1] = compound: NC(=O)Nc1cc(-c2cccc(F)c2)sc1C(=O)N[C@H]1CCCNC1
Procedure, shortened: (§1)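 Soluble protein was quantified by TMTpro 16plex LC-MS/MS after channel sums were equalised. It was obtained as the supernatant after 21,000xg for 90 min from pooled aliquots of K562 cells (2×10^6 cells/mL, 10 μM compound, 30 min) heated for 3 min across 48°C-58°C and extracted in PBS with 0.5% NP-40 at 4°C. Thermal stability values are relative to control samples and come from duplicates. They are given as log2 fold changes.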

[2] = compound: NC(=O)c1cnc(N[C@@H]2CCCC[C@@H]2N)nc1Nc1cccc(-n2nccn2)c1
Procedure, shortened: as §1

[3] = compound: NC1(c2ccc(-c3nc4ccn5c(=O)[nH]nc5c4cc3-c3ccccc3)cc2)CCC1
Procedure, shortened: as §1

[4] = compound: NCC(=O)Nc1ccc(-n2nc(C(F)(F)F)cc2-c2ccc3c(ccc4ccccc43)c2)cc1
Procedure, shortened: as §1

[5] = compound: Nc1ccccc1NC(=O)c1ccc(CNC(=O)OCc2cccnc2)cc1 [entinostat]
Procedure, shortened: as §1

[6] = compound: O=C(CCCCCCC(=O)Nc1ccccc1)NO [vorinostat]
Procedure, shortened: as §1

[7] = compound: O=C(CCCCCCNC(=O)c1cnc(N(c2ccccc2)c2ccccc2Cl)nc1)NO [citarinostat]
Procedure, shortened: as §1

[8] = compound: O=C(O)c1ccc2c(c1)nc(Nc1cccc(Cl)c1)c1ccncc12 [silmitasertib]
Procedure, shortened: as §1

[9] = compound: O=C1NC(=O)C(c2cnc3ccccn23)=C1c1cn2c3c(cc(F)cc13)CN(C(=O)N1CCCCC1)CC2
Procedure, shortened: as §1

[10] = compound: c1cc(OCCN2CCCCC2)cc(-c2n[nH]c3ccc(-c4nnc[nH]4)cc23)c1
Procedure, shortened: as §1

[11] = compound: c1cn2cc(-c3ccc4cn[nH]c4c3)nc(Nc3ccc(N4CCOCC4)cc3)c2n1 [entospletinib]
Procedure, shortened: as §1

UniProt Q9HB90, sequence (Q9HB90 whole entry, looked up): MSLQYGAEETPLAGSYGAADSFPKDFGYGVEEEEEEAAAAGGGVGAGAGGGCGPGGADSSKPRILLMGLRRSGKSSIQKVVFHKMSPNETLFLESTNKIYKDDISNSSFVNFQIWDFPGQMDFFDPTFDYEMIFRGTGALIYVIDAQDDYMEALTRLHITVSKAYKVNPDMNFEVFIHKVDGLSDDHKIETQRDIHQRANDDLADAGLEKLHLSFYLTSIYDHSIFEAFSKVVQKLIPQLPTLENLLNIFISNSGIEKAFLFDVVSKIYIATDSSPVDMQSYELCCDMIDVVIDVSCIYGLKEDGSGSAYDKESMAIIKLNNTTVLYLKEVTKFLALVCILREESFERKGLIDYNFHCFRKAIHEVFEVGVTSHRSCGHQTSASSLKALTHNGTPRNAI
UniProt Q9NTJ5, sequence (Q9NTJ5 whole entry, looked up): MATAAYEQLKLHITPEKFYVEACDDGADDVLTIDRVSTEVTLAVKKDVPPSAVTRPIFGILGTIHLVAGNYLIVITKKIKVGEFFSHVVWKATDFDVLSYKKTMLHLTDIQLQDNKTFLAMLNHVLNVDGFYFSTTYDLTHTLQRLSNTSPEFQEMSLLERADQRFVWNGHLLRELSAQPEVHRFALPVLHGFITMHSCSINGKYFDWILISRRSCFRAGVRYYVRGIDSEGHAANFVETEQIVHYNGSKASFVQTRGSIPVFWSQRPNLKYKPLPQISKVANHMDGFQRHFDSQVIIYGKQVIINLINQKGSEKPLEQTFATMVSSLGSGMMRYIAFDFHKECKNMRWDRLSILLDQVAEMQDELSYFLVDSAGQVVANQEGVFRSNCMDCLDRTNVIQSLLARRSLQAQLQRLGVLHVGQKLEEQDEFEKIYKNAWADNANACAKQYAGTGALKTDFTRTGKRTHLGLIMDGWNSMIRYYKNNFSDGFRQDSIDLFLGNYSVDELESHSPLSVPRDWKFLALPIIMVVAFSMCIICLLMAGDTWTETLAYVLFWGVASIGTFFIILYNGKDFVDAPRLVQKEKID
UniProt P27694, sequence (P27694 whole entry, looked up): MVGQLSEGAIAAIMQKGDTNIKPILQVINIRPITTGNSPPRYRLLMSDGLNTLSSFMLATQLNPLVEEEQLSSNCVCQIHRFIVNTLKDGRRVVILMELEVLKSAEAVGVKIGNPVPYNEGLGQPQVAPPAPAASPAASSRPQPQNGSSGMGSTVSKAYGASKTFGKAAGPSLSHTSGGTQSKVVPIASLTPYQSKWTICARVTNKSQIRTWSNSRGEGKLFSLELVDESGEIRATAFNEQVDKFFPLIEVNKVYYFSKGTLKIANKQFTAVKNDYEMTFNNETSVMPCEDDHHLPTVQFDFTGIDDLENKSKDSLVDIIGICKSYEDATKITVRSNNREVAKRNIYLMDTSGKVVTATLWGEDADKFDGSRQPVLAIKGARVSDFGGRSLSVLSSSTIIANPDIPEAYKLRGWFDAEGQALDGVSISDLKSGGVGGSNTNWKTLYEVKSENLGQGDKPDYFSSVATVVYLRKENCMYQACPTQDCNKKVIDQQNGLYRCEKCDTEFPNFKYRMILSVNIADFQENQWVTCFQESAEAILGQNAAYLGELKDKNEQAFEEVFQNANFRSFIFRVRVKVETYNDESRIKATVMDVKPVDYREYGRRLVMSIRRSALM
UniProt Q15050, sequence (Q15050 whole entry, looked up): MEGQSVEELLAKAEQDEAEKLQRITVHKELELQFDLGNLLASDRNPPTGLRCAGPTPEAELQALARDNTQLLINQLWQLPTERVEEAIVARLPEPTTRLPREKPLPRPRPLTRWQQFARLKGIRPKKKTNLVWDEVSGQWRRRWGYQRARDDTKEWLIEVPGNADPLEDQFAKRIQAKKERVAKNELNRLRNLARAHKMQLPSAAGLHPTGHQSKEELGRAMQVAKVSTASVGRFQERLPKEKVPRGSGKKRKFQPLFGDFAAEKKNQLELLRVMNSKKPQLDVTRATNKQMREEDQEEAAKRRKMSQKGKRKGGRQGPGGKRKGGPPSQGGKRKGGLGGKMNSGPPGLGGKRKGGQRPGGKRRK
UniProt P43003, sequence (P43003 whole entry, looked up): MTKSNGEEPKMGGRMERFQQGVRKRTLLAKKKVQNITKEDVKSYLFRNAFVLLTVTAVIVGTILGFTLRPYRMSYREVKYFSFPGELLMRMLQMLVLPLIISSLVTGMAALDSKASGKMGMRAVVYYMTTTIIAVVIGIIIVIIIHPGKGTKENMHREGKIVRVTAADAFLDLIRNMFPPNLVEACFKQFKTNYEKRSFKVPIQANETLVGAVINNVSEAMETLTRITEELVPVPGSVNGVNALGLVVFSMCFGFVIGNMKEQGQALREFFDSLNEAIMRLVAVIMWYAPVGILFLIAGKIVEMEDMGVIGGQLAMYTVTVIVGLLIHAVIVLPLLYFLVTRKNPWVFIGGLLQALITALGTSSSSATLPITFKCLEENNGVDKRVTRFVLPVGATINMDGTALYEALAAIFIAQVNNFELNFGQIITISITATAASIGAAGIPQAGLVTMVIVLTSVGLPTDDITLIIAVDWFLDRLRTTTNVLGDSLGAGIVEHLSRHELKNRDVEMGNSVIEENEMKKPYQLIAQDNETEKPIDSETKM
UniProt Q96GF1, sequence (Q96GF1 whole entry, looked up): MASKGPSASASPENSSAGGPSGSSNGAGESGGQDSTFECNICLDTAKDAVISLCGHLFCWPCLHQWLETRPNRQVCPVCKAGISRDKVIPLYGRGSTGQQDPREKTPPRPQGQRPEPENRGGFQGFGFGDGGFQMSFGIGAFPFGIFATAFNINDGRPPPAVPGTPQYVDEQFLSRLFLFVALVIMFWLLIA
UniProt Q13796, sequence (Q13796 whole entry, looked up): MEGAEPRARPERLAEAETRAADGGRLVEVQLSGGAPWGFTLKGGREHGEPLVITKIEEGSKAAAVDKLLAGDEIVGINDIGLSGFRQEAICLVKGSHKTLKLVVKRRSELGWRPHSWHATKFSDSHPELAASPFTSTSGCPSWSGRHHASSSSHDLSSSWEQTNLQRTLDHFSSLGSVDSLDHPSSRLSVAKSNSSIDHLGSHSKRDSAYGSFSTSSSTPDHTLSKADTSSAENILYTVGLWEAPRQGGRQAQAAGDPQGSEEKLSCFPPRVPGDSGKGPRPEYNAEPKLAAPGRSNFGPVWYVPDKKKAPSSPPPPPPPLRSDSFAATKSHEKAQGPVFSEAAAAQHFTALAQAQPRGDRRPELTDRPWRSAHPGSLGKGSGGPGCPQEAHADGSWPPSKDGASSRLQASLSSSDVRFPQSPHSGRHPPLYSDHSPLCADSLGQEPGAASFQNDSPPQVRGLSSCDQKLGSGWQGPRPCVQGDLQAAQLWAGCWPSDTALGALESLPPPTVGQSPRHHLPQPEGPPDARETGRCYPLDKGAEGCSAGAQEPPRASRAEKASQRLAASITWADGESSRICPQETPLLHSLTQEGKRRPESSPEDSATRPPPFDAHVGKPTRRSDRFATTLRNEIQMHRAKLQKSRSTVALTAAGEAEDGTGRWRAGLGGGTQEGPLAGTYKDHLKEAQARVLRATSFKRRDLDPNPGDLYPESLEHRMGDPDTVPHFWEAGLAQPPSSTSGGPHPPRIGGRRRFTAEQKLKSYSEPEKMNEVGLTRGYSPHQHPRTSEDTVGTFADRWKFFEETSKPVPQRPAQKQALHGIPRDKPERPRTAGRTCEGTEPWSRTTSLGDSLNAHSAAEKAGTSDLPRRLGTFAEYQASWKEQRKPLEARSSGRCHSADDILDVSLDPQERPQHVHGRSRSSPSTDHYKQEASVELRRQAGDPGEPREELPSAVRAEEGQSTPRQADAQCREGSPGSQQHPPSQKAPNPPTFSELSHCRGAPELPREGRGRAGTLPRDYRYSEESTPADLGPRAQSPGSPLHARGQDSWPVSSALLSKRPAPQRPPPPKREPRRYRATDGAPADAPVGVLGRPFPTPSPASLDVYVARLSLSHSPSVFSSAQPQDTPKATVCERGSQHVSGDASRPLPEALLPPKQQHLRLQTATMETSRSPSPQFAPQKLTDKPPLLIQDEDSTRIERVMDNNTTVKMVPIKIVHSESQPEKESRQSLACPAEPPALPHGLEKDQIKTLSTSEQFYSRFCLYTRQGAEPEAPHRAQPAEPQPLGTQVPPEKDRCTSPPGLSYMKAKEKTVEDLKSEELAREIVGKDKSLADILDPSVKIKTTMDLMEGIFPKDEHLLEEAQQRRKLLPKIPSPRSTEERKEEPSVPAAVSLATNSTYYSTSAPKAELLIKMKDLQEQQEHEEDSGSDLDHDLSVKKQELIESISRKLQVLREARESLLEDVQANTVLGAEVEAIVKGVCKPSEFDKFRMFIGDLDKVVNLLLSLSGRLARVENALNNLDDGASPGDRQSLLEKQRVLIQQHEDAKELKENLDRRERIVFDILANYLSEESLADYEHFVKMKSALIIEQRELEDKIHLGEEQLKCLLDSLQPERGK
UniProt Q13546, sequence (Q13546 whole entry, looked up): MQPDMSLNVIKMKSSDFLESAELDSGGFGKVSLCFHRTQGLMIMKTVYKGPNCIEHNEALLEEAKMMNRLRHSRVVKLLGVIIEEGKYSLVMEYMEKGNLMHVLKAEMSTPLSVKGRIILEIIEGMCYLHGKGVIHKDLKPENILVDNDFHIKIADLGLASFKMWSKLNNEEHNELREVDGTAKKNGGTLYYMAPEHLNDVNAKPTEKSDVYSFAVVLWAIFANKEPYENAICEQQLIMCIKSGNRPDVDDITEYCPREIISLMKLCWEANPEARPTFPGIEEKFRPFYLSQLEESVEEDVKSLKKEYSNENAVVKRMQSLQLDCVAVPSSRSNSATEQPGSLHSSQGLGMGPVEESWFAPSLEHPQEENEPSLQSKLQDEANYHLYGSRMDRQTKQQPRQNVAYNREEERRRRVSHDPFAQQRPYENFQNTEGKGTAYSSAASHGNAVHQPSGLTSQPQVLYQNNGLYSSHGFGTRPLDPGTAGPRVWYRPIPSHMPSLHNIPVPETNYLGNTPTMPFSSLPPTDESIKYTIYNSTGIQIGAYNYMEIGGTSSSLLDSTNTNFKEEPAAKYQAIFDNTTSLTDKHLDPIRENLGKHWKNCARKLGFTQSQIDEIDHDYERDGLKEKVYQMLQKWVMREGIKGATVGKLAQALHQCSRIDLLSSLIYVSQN

| Target | log2 fold change [1] | log2 fold change [2] | log2 fold change [3] | log2 fold change [4] | log2 fold change [5] | log2 fold change [6] | log2 fold change [7] | log2 fold change [8] | log2 fold change [9] | log2 fold change [10] | log2 fold change [11] |
| --- | --- | --- | --- | --- | --- | --- | --- | --- | --- | --- | --- |
| SASH1 (UniProt O94885) | -0.08 | -0.06 | -0.053 | -0.147 | 0.035 | 0.077 | 0.167 | 0.033 | 0.008 | -0.218 | 0.053 |
| RRS1 (UniProt Q15050) | 0.06 | 0.143 | 0.233 | 0.211 | -0.087 | -0.063 | -0.081 | 0.291 | 0.438 | -0.107 | 0.066 |
| SHROOM2 (UniProt Q13796) | 0.024 | -0.09 | 0.275 | 0.006 | -0.037 | 0.068 | 0.057 | -0.141 | -0.088 | 0.057 | -0.173 |
| SACM1L (UniProt Q9NTJ5) | -0.045 | 0 | -0.102 | -0.083 | 0.016 | 0.006 | 0.044 | 0.034 | -0.068 | -0.017 | 0.004 |
| RRP9 (UniProt O43818) | 0 | 0.053 | 0.14 | 0.08 | -0.002 | -0.035 | 0.003 | 0.069 | 0.112 | -0.073 | 0.012 |
| RBM12 (UniProt Q9NTZ6) | -0.044 | -0.062 | -0.219 | -0.106 | 0.133 | 0.128 | 0.107 | -0.026 | -0.219 | -0.002 | -0.055 |
| SAP30 (UniProt O75446) | 0.043 | 0.032 | 0.044 | 0.287 | 0.165 | 0.307 | – | 0.106 | 0.047 | – | – |
| RUFY3 isoform 3 (UniProt Q7L099) | -0.032 | -0.022 | -0.05 | -0.014 | 0.143 | 0.071 | 0.089 | 0.1 | – | 0.013 | -0.046 |
| RPA1 (UniProt P27694) | -0.189 | 0.007 | -0.049 | -0.052 | 0.06 | 0.106 | 0.079 | -0.02 | -0.046 | 0.006 | -0.024 |
| RCOR3 isoform 3 (UniProt Q9P2K3) | 0.019 | -0.067 | -0.129 | -0.177 | 0.1 | 0.127 | 0.115 | -0.043 | – | -0.075 | -0.088 |
| RAP1GDS1 isoform 5 (UniProt P52306) | -0.059 | -0.069 | -0.181 | -0.117 | 0.027 | 0.119 | 0.2 | 0.087 | -0.049 | -0.002 | -0.025 |
| RRAGC (UniProt Q9HB90) | -0.001 | -0.091 | -0.265 (active) | -0.069 | -0.004 | -0.015 | 0.041 | 0.014 | 0.011 | -0.027 | 0.021 |
| RBM17 (UniProt Q96I25) | 0.021 | 0.037 | 0.003 | -0.07 | 0.08 | 0.092 | 0.056 | 0.036 | 0.027 | -0.127 | -0.007 |
| SCD (UniProt O00767) | -0.064 | -0.151 | -0.071 | -0.054 | -0.043 | -0.382 (active) | -0.403 (active) | 0.083 | 0.051 | -0.005 | 0.023 |
| RIPK1 (UniProt Q13546) | 0.037 | -0.06 | -0.092 | -0.009 | 0.088 | -0.014 | -0.006 | 0.025 | 0.205 | 0.047 | 0.135 |
| RAPGEF4 (UniProt Q8WZA2) | -0.095 | -0.13 | -0.054 | -0.04 | -0.003 | – | 0.161 | 0.125 | -0.279 | 0.127 | -0.14 |
| SETMAR (UniProt Q53H47) | 0.11 | -0.024 | 0.05 | -0.078 | -0.032 | 0.004 | -0.629 (active) | -0.064 | -0.105 | -0.255 | 0.075 |

| Target | log2 fold change [1] | log2 fold change [2] | log2 fold change [3] | log2 fold change [4] | log2 fold change [5] | log2 fold change [6] | log2 fold change [7] | log2 fold change [8] | log2 fold change [9] | log2 fold change [10] | log2 fold change [11] |
| --- | --- | --- | --- | --- | --- | --- | --- | --- | --- | --- | --- |
| RNF167 (UniProt Q9H6Y7) | 0.015 | -0.062 | -0.278 | -0.03 | -0.032 | 0.014 | – | 0.095 | -0.028 | – | – |
| RPS2 (UniProt P15880) | 0.035 | 0.081 | 0.195 | 0.089 | -0.036 | 0.001 | -0.079 | 0.01 | 0.086 | -0.189 | 0.08 |
| SEPTIN5 (UniProt G3XAH0) | 0.008 | 0.004 | -0.142 | 0.016 | -0.031 | 0.16 | – | -0.023 | -0.028 | – | – |
| SIK3 (UniProt H0Y4E8) | -0.022 | 0.08 | -0.22 | -0.038 | -0.075 | -0.053 | -0.053 | 0.054 | – | -0.098 | 0.021 |
| SLC1A3 (UniProt P43003) | – | 0.237 | 0.103 | -0.055 | – | 0.143 | -0.096 | -0.021 | -0.18 | -0.182 | 0.028 |
| RNF26 (UniProt Q9BY78) | – | – | – | -0.161 | – | -0.094 | – | – | – | – | – |
| S100A10 (UniProt P60903) | 0.3 | 0.283 | – | – | 0.189 | -0.023 | 0.333 | – | – | 0.792 (active) | -0.102 |
| RNF185 (UniProt Q96GF1) | – | -0.022 | -0.072 | -0.139 | – | -0.28 | -0.135 | 0.001 | – | 0.072 | 0.128 |
| SDCBP isoform 2 (UniProt O00560) | -0.038 | – | -0.286 | – | 0.004 | -0.01 | 0.024 | 0.124 | -0.041 | 0.097 | -0.2 |
| RBM48 isoform 2 (UniProt Q5RL73) | -0.334 | -0.008 | – | – | 0.262 | 0.005 | – | – | 0.029 | – | – |
| RPS3A (UniProt D6R9B6) | -0.41 | -0.391 | – | – | -0.234 | – | – | – | – | – | – |
| RABGAP1L isoform 5 (UniProt Q5R372) | -0.246 | -0.094 | -0.021 | – | -0.051 | – | – | 0.106 | -0.315 (active) | – | – |
| RPS3 (UniProt E9PJN9) | – | – | – | – | – | 0.2 | 0 | – | – | -0.048 | 0.2 |
| SLC12A5 (UniProt Q9H2X9) | -0.111 | -0.077 | -0.064 | -0.043 | -0.05 | – | 0.129 | 0.05 | -0.032 | -0.062 | -0.081 |
| RNF41 (UniProt Q9H4P4) | – | 0.082 | – | – | – | – | 0.044 | – | – | -0.018 | 0.044 |
| RBMY1E (UniProt A6NEQ0) | – | – | -0.246 | – | – | 0.07 | 0.063 | -0.156 | – | -0.081 | -0.057 |
